T cruzi growth-1: blocks T. cruzi growth in NIH3T3 culture; hit rate 5.9% among 77,000; T. cruzi beta-gal in NIH3T3, GalScreen luminescence, 90 h; AID 624255; inhibition, % at 8.34 µM;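 active = mean inhibition above about 93%, with at least 55% of replicates each passing it, limit read from the data, passing the limit was not always enough; inconclusive = only one of those two conditions holds; inactive = neither condition holds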
Pf Dd2 inh: inhibitors of Plasmodium falciparum Dd2 growth; hit rate 2.3% among 94,000; activity change, % at 10 µM; P. falciparum Dd2 growth, SYBR Green, 72 h; active compounds read low; AID 1159554; in the data active = activity change below about -80%; inconclusive = no clear call, values can overlap the other calls
C diff growth: blocks growth of Clostridium difficile | growth activity, negative = inhibition, % at 16 µg/mL (by protocol) | Clostridium difficile clinical isolate growth, OD600, 24 h; active compounds read low | AID 1259249 | hit rate 0.25% among 86,000;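 active = mean growth activity at or below -80% and every replicate also at or below -80%; inconclusive = mean at or below -80% but some replicate above -80%; inactive = mean growth activity above -80%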;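 also: 0% = DMSO wells and -100% = levofloxacin 16 µg/mL wells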
T cruzi growth-2: blocks T. cruzi growth in NIH3T3 host cells; shares compounds with T cruzi growth-1; T. cruzi beta-gal in NIH3T3, GalScreen luminescence, 90 h; inhibition, % at 8.35 µM; hit rate 72% among 5,600; AID 651739;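 active = mean replicate inhibition above about 95% and at least 55% of replicates individually reaching it, limit read from the data; inconclusive = only one of the two criteria is met; inactive = neither criterion is met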
T cruzi growth-3: Trypanosoma cruzi proliferation inhibition; shares compounds with T cruzi growth-1; T. cruzi beta-gal in NIH3T3, GalScreen luminescence, 90 h; inhibition, % at 2.09 µM; hit rate 21% among 5,600; AID 651740;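 active = mean inhibition above about 95%, with at least 55% of replicates also reaching it, limit read from the data; inconclusive = meets just one of the two conditions; inactive = meets neither condition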;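 also: plate controls were neutral control median for no effect and positive control median for full effect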
3T3 cytotox: cytotoxicity in mouse NIH/3T3 fibroblasts; hit rate 14% among 5,600; shares compounds with T cruzi growth-1; NIH/3T3 viability, CellTiter-Glo ATP luminescence, 90 h; cytotoxicity (signal decrease), % at 8.35 µM;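 active = mean signal decrease across replicates above about 35% based on untreated-well scatter, with enough replicates individually passing, limit read from the data; inconclusive = no rule stated though some were filed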;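 also: 0% = median of neutral control wells and 100% = median of positive control wells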
3T3 cytotox 2: NIH/3T3 (mouse) viability loss; shares compounds with T cruzi growth-1; inhibition, % at 24.9 µM; hit rate 56% among 5,600; NIH/3T3 viability, CellTiter-Glo ATP luminescence, 90 h; AID 651744;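 active = mean loss of cell viability signal at or above a set limit, and enough replicates individually reaching it; inconclusive = meets only the mean limit or only the replicate share; inactive = meets neither condition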;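 also: 0% = median of neutral control wells and 100% = median of positive control wells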
* marks the source's active call; other numbers are inactive results; u = inconclusive; x = no result given; ! = repeats disagree. A selection: hits, their analogues and other compounds. The true share with any hit is near 6.7%.

SMILES | T cruzi growth-1 | Pf Dd2 inh | C diff growth | T cruzi growth-2 | T cruzi growth-3 | 3T3 cytotox | 3T3 cytotox 2
COc1ccc(C#Cc2ccc3c(c2)O[C@@H](CN(C)C(=O)Nc2cccc(OC)c2)[C@@H](C)CN([C@@H](C)CO)S3(=O)=O)cc1 | u | -90* | x | 105* | 108* | 37* | 34*
C/C=C/c1ccc2c(c1)O[C@H](CN(C)Cc1ccc(F)cc1)[C@@H](C)CN([C@@H](C)CO)S2(=O)=O | 117* | -6 | 31 | u | 89 | 8 | 104*
CC(C)CC#Cc1ccc2c(c1)O[C@H](CN(C)C(=O)Cc1ccccc1)[C@H](C)CN([C@H](C)CO)S2(=O)=O | 125* | -46 | 22 | 94 | 74 | -13 | 106*
OC[C@@H]1[C@@H](c2ccc(C#Cc3ccccc3)cc2)[C@@H]2CN(Cc3cncnc3)CCCCN12 | 101* | -35 | -6 | 98* | 56 | 33 | 103*
C[C@@H]1CCCCO[C@@H](CN(C)C(=O)Nc2ccc(C(F)(F)F)cc2)[C@H](C)CN([C@@H](C)CO)C(=O)c2cc(NC(=O)Nc3ccc(F)cc3)ccc2O1 | 106* | 10 | 0 | 101* | 103* | -10 | 3
COCC#Cc1ccc2c(c1)O[C@@H](CN(C)Cc1cccnc1)[C@@H](C)CN([C@@H](C)CO)S2(=O)=O | 16 | -3 | -3 | x | x | x | x
COc1ccc(S(=O)(=O)N(C)C[C@H]2OCCCC[C@H](C)Oc3ccc(NC(=O)Nc4cccc5ccccc45)cc3C(=O)N([C@H](C)CO)C[C@@H]2C)cc1 | 77 | -21 | 0 | x | x | x | x
O=C(Cc1cccnc1)N1CC(=O)N2[C@H](CO)[C@@H](c3ccc(C#CC4CC4)cc3)[C@H]2C1 | x | 7 | -8 | x | x | x | x
CC(C)C#Cc1ccc2c(c1)O[C@@H](CN(C)Cc1ccccn1)[C@@H](C)CN([C@@H](C)CO)S2(=O)=O | 93 | -44 | 33 | x | x | x | x
COc1ccc(CN(C)C[C@H]2OCCCC[C@@H](C)Oc3ccc(NC(=O)C4CCCCC4)cc3C(=O)N([C@@H](C)CO)C[C@H]2C)cc1 | 105* | -39 | x | 84 | 47 | 6 | 76*
CC(C)NC(=O)N(C)C[C@H]1Oc2cc(C#CC(C)(C)O)ccc2S(=O)(=O)N([C@H](C)CO)C[C@H]1C | -15 | 33 | 3 | x | x | x | x
C[C@@H]1CCCCO[C@@H](CN(C)Cc2ccncc2)[C@@H](C)CN([C@H](C)CO)C(=O)c2cc(NC(=O)C3CCCCC3)ccc2O1 | 26 | x | 3 | x | x | x | x
O=C(O)C[C@@H]1CC[C@@H]2[C@H](COC[C@H](O)CN2S(=O)(=O)c2ccc(F)cc2)O1 | x | -9 | 1 | x | x | x | x
C/C=C/c1ccc([C@@H]2[C@H](C#N)N(c3nc(CC)cs3)[C@H]2CO)cc1 | 104* | -31 | 8 | 105* | 83 | 21 | 27*
Cc1noc(C)c1S(=O)(=O)Nc1cccc2c1O[C@H](CN(C)CC1CCCCC1)[C@H](C)CN([C@H](C)CO)C2=O | 44 | -12 | 0 | x | x | x | x
Cc1noc(C)c1S(=O)(=O)N(C)C[C@@H]1OCCCC[C@H](C)Oc2ccc(NC(=O)C3CCCCC3)cc2C(=O)N([C@H](C)CO)C[C@H]1C | -9 | -68 | 1 | x | x | x | x
COc1ccc(CN(C)C[C@@H]2OCCCC[C@@H](C)Oc3ccc(NC(=O)C4CCCCC4)cc3C(=O)N([C@@H](C)CO)C[C@H]2C)cc1 | 89 | -54 | x | x | x | x | x
C[C@H](CO)N1C[C@H](C)[C@H](CN(C)C(=O)Cc2ccccc2)OCCCC[C@H](C)Oc2ccc(NC(=O)Nc3ccc(F)cc3)cc2C1=O | 40 | 50 | -3 | x | x | x | x
C[C@H]1CN([C@@H](C)CO)C(=O)CCCn2cc(nn2)CO[C@@H]1CN(C)C(=O)C1CC1 | 4 | 3 | -3 | x | x | x | x
C[C@H](CO)N1C[C@H](C)[C@H](CN(C)C(=O)Nc2ccc(C(F)(F)F)cc2)OCCCC[C@H](C)Oc2ccc(NS(C)(=O)=O)cc2C1=O | 108* | -38 | 5 | 107* | 70 | -7 | 5
CC(C)CC#Cc1cnc2c(c1)C(=O)N([C@@H](C)CO)C[C@H](C)[C@@H](CN(C)C(=O)CCN1CCCCC1)O2 | 11 | -39 | 1 | x | x | x | x
C[C@H](CO)N1C[C@H](C)[C@H](CN(C)C(=O)Nc2ccccc2)Oc2ncc(C#Cc3cccc(F)c3)cc2C1=O | 35 | -56 | 25 | x | x | x | x
C[C@H](CO)N1C[C@H](C)[C@H](CN(C)Cc2cccc(F)c2)Oc2ncc(C#CCc3ccccc3)cc2C1=O | -74 | -16 | x | x | x | x | x
C/C=C/c1ccc2c(c1)O[C@@H](CN(C)C(=O)NC1CCCCC1)[C@@H](C)CN([C@H](C)CO)S2(=O)=O | 100 | -55 | -4 | x | x | x | x
C[C@@H]1CCCCO[C@@H](CN(C)S(=O)(=O)c2ccc(F)cc2)[C@H](C)CN([C@@H](C)CO)C(=O)c2cc(NC(=O)C3CCCCC3)ccc2O1 | 68 | -52 | 5 | x | x | x | x
SMILES | T cruzi growth-1 | Pf Dd2 inh | C diff growth | T cruzi growth-2 | T cruzi growth-3 | 3T3 cytotox | 3T3 cytotox 2
C[C@@H]1CN([C@@H](C)CO)C(=O)c2cc(NS(C)(=O)=O)ccc2O[C@@H]1CN(C)C(=O)Nc1ccc(C(F)(F)F)cc1 | -24 | -31 | -4 | x | x | x | x
C[C@@H]1CCCCO[C@H](CN(C)C(=O)Nc2cccc3ccccc23)[C@H](C)CN([C@@H](C)CO)C(=O)c2cc(NS(=O)(=O)c3ccc(Cl)cc3)ccc2O1 | 99* | -57 | 1 | 104* | 102* | -12 | -3
C[C@@H]1CN([C@H](C)CO)S(=O)(=O)c2ccc(C3=CCCC3)cc2O[C@@H]1CN(C)S(C)(=O)=O | 21 | 13 | x | x | x | x | x
C/C=C/c1ccc2c(c1)O[C@H](CN(C)CC1CC1)[C@H](C)CN([C@H](C)CO)S2(=O)=O | 79 | -20 | 3 | x | x | x | x
C[C@H](CO)N1C[C@H](C)[C@H](CN(C)Cc2ccc(C(F)(F)F)cc2)Oc2ccc(NC(=O)CCN3CCOCC3)cc2CC1=O | u | -2 | 5 | -42 | 19 | -5 | 3
C[C@@H]1CN([C@H](C)CO)C(=O)c2cc(NS(=O)(=O)c3ccc(Cl)cc3)ccc2O[C@@H](C)CCCCO[C@@H]1CN(C)Cc1ccncc1 | 7 | -52 | -6 | x | x | x | x
CCC(=O)N(C)C[C@H]1Oc2cc(C#CC3CCCCC3)ccc2S(=O)(=O)N([C@H](C)CO)C[C@@H]1C | 108* | -59 | -4 | 102* | 70 | 12 | 83*
C[C@@H]1CCCCO[C@@H](CN(C)C(=O)C2CCCCC2)[C@H](C)CN([C@@H](C)CO)C(=O)c2cc(NS(=O)(=O)c3ccc(Cl)cc3)ccc2O1 | u | 47 | 2 | 109* | 69 | -16 | 34*
N#Cc1cccc(-c2ccc3c(c2)[C@@H]2[C@@H](CCN2S(=O)(=O)c2cccc(F)c2)[C@@H](CO)N3)c1 | 92 | 80 | -4 | x | x | x | x
CCCC#Cc1ccc2c(c1)O[C@@H](CN(C)Cc1cncnc1)[C@@H](C)CN([C@@H](C)CO)S2(=O)=O | 44 | -10 | 3 | x | x | x | x
Cc1ccccc1-c1ccc([C@H]2[C@H](CO)N3CCCCN(C(=O)Nc4ccccc4)C[C@@H]23)cc1 | 94 | 2 | 20 | x | x | x | x
COc1ccc(CN(C)C[C@@H]2OCCCC[C@H](C)Oc3ccc(NC(=O)Nc4ccc5c(c4)OCO5)cc3C(=O)N([C@@H](C)CO)C[C@@H]2C)cc1 | 102* | -69 | x | 100* | 91 | 68* | 80*
